Our source for the binding signal values is PMC7862700, “An all-to-all approach to the identification of sequence-specific readers for epigenetic DNA modifications on cytosine”.

Common to all, as to assay: DAPPL (digital affinity profiling via proximity ligation, sequencing); 10 mM Tris-HCl pH 7.5, 50 mM NaCl, 1 mM DTT, 4% glycerol, room temperature, 30 min; GST-TFs on glutathione beads, 16-mer random dsDNA library, 0.1% formaldehyde crosslink after washing; high values mean tight binding
Holding throughout (details): protein: recombinant; tags: N-terminal GST; dsDNA, one strand shown

Assay [1] deals with T1, ERF (Homo sapiens, UniProt P50548 1-548).
T1 sequence: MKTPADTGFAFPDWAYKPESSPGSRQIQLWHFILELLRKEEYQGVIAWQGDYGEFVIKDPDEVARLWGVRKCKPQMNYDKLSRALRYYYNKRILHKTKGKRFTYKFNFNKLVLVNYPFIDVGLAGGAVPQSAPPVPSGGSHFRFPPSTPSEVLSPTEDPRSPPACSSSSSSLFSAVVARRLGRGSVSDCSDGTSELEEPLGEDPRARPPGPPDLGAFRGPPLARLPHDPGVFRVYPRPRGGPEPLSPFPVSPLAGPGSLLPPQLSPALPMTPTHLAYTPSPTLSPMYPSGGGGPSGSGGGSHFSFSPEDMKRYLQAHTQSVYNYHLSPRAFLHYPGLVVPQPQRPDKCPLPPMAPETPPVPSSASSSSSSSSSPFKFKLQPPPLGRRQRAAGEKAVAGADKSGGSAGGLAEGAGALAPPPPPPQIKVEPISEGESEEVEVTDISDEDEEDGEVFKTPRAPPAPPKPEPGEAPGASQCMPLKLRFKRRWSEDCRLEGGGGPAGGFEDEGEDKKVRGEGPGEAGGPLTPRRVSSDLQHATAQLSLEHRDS
Summed up:
(§1)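 Human transcription factors fused to GST were expressed in yeast, captured on glutathione beads, given DNA barcodes and pooled with a GST-only negative control. Pools were incubated with 200 nmole of a 16-mer random double-stranded DNA library in Tris/NaCl/DTT/glycerol buffer at room temperature for 30 min. They were then washed, crosslinked with 0.1% formaldehyde, proximity-ligated (BsaI/T4 ligase, 1 h, 37 °C), PCR-amplified and sequenced on an Illumina NextSeq500. Binding signal is each 6-mer's read frequency for a factor divided by its frequency for the GST control.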

The target in assay [2] is T2, ETV3L (Homo sapiens, UniProt Q6ZN32 1-361).
T2 sequence: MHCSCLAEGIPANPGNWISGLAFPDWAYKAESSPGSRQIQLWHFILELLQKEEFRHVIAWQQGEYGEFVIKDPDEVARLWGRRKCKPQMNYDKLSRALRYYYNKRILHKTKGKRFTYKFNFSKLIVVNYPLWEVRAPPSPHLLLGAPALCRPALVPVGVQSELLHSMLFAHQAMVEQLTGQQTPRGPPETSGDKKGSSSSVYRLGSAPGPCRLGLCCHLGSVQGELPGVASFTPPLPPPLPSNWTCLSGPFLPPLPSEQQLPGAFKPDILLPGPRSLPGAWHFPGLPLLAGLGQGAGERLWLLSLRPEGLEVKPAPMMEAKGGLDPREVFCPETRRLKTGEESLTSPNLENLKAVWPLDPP
In short, it runs like this:
as §1

Assay [3] addresses T3, ETS2 (Homo sapiens, UniProt P15036 1-469).
T3 sequence: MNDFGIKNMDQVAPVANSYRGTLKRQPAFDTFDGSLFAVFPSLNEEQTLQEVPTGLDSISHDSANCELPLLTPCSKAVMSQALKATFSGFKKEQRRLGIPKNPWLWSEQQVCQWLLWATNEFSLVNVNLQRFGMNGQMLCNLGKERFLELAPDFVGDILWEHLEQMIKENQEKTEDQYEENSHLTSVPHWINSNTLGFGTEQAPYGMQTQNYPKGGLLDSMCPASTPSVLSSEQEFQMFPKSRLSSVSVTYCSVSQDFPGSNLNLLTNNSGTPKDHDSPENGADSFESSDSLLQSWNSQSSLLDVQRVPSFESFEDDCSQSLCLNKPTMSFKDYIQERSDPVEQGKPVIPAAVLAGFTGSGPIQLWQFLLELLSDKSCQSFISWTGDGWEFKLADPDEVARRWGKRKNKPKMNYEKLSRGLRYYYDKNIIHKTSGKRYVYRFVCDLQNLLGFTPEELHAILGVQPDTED
In short, it runs like this: as §1

Assay [4] concerns the target T4, SPDEF (Homo sapiens, UniProt O95238 1-335).
T4 sequence: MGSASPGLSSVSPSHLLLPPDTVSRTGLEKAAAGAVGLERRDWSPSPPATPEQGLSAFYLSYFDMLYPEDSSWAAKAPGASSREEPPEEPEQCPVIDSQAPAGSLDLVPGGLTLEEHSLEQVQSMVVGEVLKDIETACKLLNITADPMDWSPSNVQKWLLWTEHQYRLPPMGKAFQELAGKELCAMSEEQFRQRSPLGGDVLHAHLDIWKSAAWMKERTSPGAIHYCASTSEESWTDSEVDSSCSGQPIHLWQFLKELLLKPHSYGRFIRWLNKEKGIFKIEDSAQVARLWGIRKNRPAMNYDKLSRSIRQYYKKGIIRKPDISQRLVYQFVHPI
Summed up: as §1

In assay [5] the target is T5, ETV7 (Homo sapiens, UniProt Q9Y603 1-341).
T5 sequence: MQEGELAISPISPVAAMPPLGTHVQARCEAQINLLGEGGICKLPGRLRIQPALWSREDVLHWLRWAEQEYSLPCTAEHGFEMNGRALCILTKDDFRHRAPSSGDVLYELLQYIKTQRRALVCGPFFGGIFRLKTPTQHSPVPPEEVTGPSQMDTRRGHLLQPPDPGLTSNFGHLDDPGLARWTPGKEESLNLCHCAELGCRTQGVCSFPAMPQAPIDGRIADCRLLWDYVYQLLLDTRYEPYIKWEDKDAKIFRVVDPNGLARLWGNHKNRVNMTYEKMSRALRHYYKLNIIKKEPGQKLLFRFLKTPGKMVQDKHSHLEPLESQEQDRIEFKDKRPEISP
Summed up: as §1

Assay [6] deals with T6, ELF5 (Homo sapiens, UniProt Q9UKW6-2 1-255).
T6 sequence: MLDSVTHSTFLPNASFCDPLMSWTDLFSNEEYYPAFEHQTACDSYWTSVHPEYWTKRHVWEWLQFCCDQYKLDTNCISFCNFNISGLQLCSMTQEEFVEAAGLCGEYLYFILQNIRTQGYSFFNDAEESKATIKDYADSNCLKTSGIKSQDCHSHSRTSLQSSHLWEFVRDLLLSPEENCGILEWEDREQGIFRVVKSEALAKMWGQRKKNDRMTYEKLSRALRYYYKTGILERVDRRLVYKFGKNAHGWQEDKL
Summed up: as §1

The target in assay [7] is T7, ETV3 (Homo sapiens, UniProt P41162-2 1-143).
T7 sequence: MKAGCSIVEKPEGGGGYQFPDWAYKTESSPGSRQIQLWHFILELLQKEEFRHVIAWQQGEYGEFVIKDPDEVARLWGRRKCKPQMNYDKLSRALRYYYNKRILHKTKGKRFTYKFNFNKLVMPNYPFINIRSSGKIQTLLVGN
Summed up: as §1

The target of assay [8] is ETV6 (Homo sapiens, UniProt P41212 1-452). In short, it runs like this: as §1
Sequence of ETV6 (P41212 whole entry): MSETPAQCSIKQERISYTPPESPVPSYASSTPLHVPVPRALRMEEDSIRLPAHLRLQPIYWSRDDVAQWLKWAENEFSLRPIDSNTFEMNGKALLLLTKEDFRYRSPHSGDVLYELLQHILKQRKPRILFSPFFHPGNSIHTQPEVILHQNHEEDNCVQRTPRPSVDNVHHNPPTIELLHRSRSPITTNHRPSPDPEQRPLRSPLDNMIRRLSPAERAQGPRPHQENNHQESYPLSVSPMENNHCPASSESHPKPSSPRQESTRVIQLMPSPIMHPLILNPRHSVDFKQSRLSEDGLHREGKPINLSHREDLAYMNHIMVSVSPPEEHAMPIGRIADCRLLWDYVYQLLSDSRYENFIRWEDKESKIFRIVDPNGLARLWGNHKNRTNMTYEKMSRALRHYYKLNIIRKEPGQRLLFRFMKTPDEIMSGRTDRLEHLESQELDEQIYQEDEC

As to TGACCA, the binding signal was 1.31 fold enrichment (6-mer frequency, TF over GST control) in assay [1]; 1.32 fold enrichment (6-mer frequency, TF over GST control) in assay [2]; 1.23 fold enrichment (6-mer frequency, TF over GST control) in assay [3]; 1.24 fold enrichment (6-mer frequency, TF over GST control) in assay [4]; 1.15 fold enrichment (6-mer frequency, TF over GST control) in assay [5]; 1.16 fold enrichment (6-mer frequency, TF over GST control) in assay [6]. The binding signal in assay [7] is 1.23 fold enrichment (6-mer frequency, TF over GST control); in assay [8], 1.27 fold enrichment (6-mer frequency, TF over GST control).

In the case of TGCTTA, the binding signal in assay [1] is 1.1 fold enrichment (6-mer frequency, TF over GST control); in assay [2] it was 1.09 fold enrichment (6-mer frequency, TF over GST control); in assay [3], 1.1 fold enrichment (6-mer frequency, TF over GST control); in assay [4], 1.18 fold enrichment (6-mer frequency, TF over GST control); in assay [5], 1.12 fold enrichment (6-mer frequency, TF over GST control); in assay [6] it was 1.03 fold enrichment (6-mer frequency, TF over GST control). Further, the binding signal in assay [7] is 1.18 fold enrichment (6-mer frequency, TF over GST control); in assay [8], 1.1 fold enrichment (6-mer frequency, TF over GST control).

As to AAGCTA, the binding signal in assay [1] is 1.18 fold enrichment (6-mer frequency, TF over GST control); in assay [2] it was 1.2 fold enrichment (6-mer frequency, TF over GST control); in assay [3], 1.14 fold enrichment (6-mer frequency, TF over GST control); in assay [4] it was 1.16 fold enrichment (6-mer frequency, TF over GST control); in assay [5], 1.2 fold enrichment (6-mer frequency, TF over GST control); in assay [6], 1.11 fold enrichment (6-mer frequency, TF over GST control). Moreover, the binding signal is 1.2 fold enrichment (6-mer frequency, TF over GST control) in assay [7] and 1.1 fold enrichment (6-mer frequency, TF over GST control) in assay [8].

With TGCGCA, the binding signal is 1.11 fold enrichment (6-mer frequency, TF over GST control) in assay [1]; 1.11 fold enrichment (6-mer frequency, TF over GST control) in assay [2]; 1.18 fold enrichment (6-mer frequency, TF over GST control) in assay [3]; 1.02 fold enrichment (6-mer frequency, TF over GST control) in assay [4]; 1.03 fold enrichment (6-mer frequency, TF over GST control) in assay [5]; 1.06 fold enrichment (6-mer frequency, TF over GST control) in assay [6]. The binding signal was 1.14 fold enrichment (6-mer frequency, TF over GST control) in assay [7] and 1.07 fold enrichment (6-mer frequency, TF over GST control) in assay [8].

For the sequence CACGAC, the binding signal in assay [1] was 1.22 fold enrichment (6-mer frequency, TF over GST control); in assay [2], 1.26 fold enrichment (6-mer frequency, TF over GST control); in assay [3], 1.24 fold enrichment (6-mer frequency, TF over GST control); in assay [4] it was 1.19 fold enrichment (6-mer frequency, TF over GST control); in assay [5], 1.34 fold enrichment (6-mer frequency, TF over GST control); in assay [6], 1.24 fold enrichment (6-mer frequency, TF over GST control). The binding signal in assay [7] was 1.15 fold enrichment (6-mer frequency, TF over GST control); in assay [8] it was 1.24 fold enrichment (6-mer frequency, TF over GST control).

TGTGCC: the binding signal was 1.01 fold enrichment (6-mer frequency, TF over GST control) in assay [1]; 1.19 fold enrichment (6-mer frequency, TF over GST control) in assay [2]; 1.07 fold enrichment (6-mer frequency, TF over GST control) in assay [3]; 1.17 fold enrichment (6-mer frequency, TF over GST control) in assay [4]; 1.04 fold enrichment (6-mer frequency, TF over GST control) in assay [5]; 1.05 fold enrichment (6-mer frequency, TF over GST control) in assay [6]. In addition, the binding signal in assay [7] is 1.13 fold enrichment (6-mer frequency, TF over GST control); in assay [8], 1.21 fold enrichment (6-mer frequency, TF over GST control).

On to ACTCTA, for which the binding signal is 1.56 fold enrichment (6-mer frequency, TF over GST control) in assay [1]; 1.39 fold enrichment (6-mer frequency, TF over GST control) in assay [2]; 1.39 fold enrichment (6-mer frequency, TF over GST control) in assay [3]; 1.38 fold enrichment (6-mer frequency, TF over GST control) in assay [4]; 1.34 fold enrichment (6-mer frequency, TF over GST control) in assay [5]; 1.41 fold enrichment (6-mer frequency, TF over GST control) in assay [6]. Moreover, the binding signal is 1.48 fold enrichment (6-mer frequency, TF over GST control) in assay [7] and 1.33 fold enrichment (6-mer frequency, TF over GST control) in assay [8].
